# The supplement of paper PMC3334620
# In all, about 33,000 sequences were measured (“E-score (-0.5 to 0.5)”: median about -0.035, highest 2% from about 0.35 on). For the sample, the highest values were picked, then their nearest neighbours and some sequences at random.
# Biological target: T1, Pdr3 (UniProt P33200)
# T1 sequence: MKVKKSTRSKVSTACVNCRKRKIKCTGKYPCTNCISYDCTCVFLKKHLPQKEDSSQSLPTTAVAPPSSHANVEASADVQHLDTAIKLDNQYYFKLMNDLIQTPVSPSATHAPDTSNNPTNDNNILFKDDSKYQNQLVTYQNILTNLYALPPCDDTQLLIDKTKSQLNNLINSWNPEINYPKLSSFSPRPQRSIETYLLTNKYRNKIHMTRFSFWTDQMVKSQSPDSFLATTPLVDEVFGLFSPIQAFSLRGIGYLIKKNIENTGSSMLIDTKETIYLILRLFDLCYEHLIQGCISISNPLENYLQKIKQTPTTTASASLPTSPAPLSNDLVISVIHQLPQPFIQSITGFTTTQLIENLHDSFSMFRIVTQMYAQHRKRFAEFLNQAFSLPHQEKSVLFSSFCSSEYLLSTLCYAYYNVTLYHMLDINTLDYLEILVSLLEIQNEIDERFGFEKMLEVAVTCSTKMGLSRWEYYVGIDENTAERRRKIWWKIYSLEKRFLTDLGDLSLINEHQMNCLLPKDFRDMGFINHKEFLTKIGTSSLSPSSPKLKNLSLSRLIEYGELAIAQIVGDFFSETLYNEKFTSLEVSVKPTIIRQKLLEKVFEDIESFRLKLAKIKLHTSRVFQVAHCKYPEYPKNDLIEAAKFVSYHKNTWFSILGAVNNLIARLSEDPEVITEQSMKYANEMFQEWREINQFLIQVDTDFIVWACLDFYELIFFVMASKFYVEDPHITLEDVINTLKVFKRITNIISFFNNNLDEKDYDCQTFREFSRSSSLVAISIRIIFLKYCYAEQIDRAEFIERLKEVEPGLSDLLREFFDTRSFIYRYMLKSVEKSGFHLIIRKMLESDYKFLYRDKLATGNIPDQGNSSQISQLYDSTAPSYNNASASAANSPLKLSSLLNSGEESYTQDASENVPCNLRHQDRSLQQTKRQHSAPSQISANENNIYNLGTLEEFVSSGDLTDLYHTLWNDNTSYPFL
# Experiment: PBM E-score (8-mer binding enrichment) (E-score (-0.5 to 0.5)); higher = stronger / more preferred TF binding
# Details: protein concentration: 200 nM; construct: GST-full length
# Method: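 Universal 'all 10-mer' protein binding microarrays (Agilent AMADID 015681) probed with GST-tagged S. cerevisiae TFs (full-length or DBD) made by in vitro transcription/translation (PURExpress), about 100-200 nM. Bound TF was detected with fluorescent anti-GST. Each ungapped 8-mer (which stands for itself and its reverse complement) is scored by the PBM enrichment score (E-score), a modified Wilcoxon-Mann-Whitney statistic from -0.5 to +0.5, computed with the Universal PBM Analysis Suite. Scale: above 0.35 generally sequence-specific binding.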
row,Sequence,PBM E-score
1,CAGAATAG,-0.0833
2,GCGAGAAA,-0.0403
3,GGCCGGGA,0.39
4,GCCATTAC,0.137
5,CGGAAGCC,0.416
6,GTCCGGTA,0.181
7,ACCGGCAC,0.192
8,ACCCGGAA,0.456
9,GCAGTCGC,-0.0644
10,AGACTCGG,-0.099
11,CCGGACGA,0.36
12,CAACCGGA,0.379
13,CCGCCCCC,0.0913
14,ATCGGCAT,0.175
15,ATCCGAAC,0.316
16,CGCTATCA,0.0421
17,ACCCGGGG,0.357
18,AAAACTAC,0.179
19,CAATCCCA,-0.105
20,CGCTTAAC,0.0421
21,CCGGCTTA,0.356
22,CCTTGGCG,-0.0565

row,Sequence,PBM E-score
1,AAAGAGGA,-0.131
2,CAGCGCAG,-0.00798
3,TCAACGGA,0.359
4,CCGGAGCA,0.401
5,GCCTCACA,-0.114
6,AAGGCCAG,-0.0965
7,CTGCAGGC,-0.094
8,ATGTTGCG,0.091
9,CCACGGCG,0.182
10,CTTCGCCC,0.0168
11,TCGGATAA,0.307
12,CCCGGCGC,0.26
13,TCGTTCAA,-0.125
14,TATCCGCA,0.335
15,GGGGATAA,0.0548
16,AGTCCGGC,0.216
17,AATGGAGG,0.0106
18,AGCGGAAG,0.341
19,GTCCTCTA,-0.222
20,CCGCACTA,0.241
21,CGGACGAA,0.372
22,AGGAGCGA,-0.199

row,Sequence,PBM E-score
1,CGGAACTA,0.473
2,CCTCTAGC,-0.247
3,CATTTCCG,0.411
4,CGTTCCTC,0.194
5,ACGTGGAA,-0.0114
6,CCGGCCGC,0.317
7,CCTACTCC,-0.0705
8,CCGTCACG,0.238
9,TTCGGCAA,-0.0284
10,ATCGGACC,0.313
11,CGAACGGA,0.407
12,CGGGCCCG,0.44
13,ACGCGGAC,0.229
14,CTTAGGGA,-0.353
15,GACGCGCA,0.0698
16,CTCCGAAG,0.311
17,GTGGCGGA,0.271
18,GCCGCGGC,0.484
19,CGCCGAGA,0.228
20,ACCTTAGT,-0.174
21,GCAGGATA,-0.0657
22,GTGCAGTA,-0.0405

row,Sequence,PBM E-score
1,TCCGCCGA,0.376
2,CATCCGGC,0.295
3,GATAGTGC,-0.0798
4,CCGGGCTC,0.224
5,GCCCTAAA,-0.219
6,AAGTTCAG,-0.098
7,CGATCTGA,0.0713
8,CCGGAGGC,0.292
9,AGATTACA,-0.107
10,AGGATCCA,-0.0311
11,TCTGTGAA,-0.0705
12,CCGATGGC,0.175
13,CTTCCGTA,0.379
14,ATCCCGCA,0.21
15,ATATCGAT,0.104
16,AGAGCAAC,-0.197
17,GCGCGGTA,0.28
18,ATGGTGAC,-0.245
19,ATCCCCGA,0.303
20,CAACCGCC,0.0754
